What all share (assay): DAPPL (digital affinity profiling via proximity ligation, sequencing); 10 mM Tris-HCl pH 7.5, 50 mM NaCl, 1 mM DTT, 4% glycerol, room temperature, 30 min; GST-TFs on glutathione beads, 16-mer random dsDNA library, 0.1% formaldehyde crosslink after washing; high values mean tight binding
One experiment has as its target T1, FLI1 (Homo sapiens, UniProt Q01543 1-452).
T1 sequence: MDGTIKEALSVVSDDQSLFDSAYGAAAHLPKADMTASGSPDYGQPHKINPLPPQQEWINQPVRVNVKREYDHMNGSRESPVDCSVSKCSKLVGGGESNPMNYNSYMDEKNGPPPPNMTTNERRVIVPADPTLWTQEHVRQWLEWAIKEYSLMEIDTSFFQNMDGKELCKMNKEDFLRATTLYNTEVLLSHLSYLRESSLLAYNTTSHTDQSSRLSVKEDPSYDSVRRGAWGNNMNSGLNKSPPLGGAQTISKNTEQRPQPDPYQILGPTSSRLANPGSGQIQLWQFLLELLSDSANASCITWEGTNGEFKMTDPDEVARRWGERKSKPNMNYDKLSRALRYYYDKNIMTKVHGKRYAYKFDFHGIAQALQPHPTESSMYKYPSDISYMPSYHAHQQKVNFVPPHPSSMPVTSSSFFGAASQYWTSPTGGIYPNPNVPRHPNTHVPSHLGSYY
The settings on record: protein: recombinant; tags: N-terminal GST; dsDNA, one strand shown. In outline: (§1)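 The binding signal reported is, for every hexamer, its read frequency for a factor over its read frequency for the tag-only sample. Reads came from pools of yeast-expressed, GST-fused human transcription factors on glutathione beads, barcoded with DNA and mixed with that sample, which were incubated with 200 nmole of a random double-stranded 16-mer DNA library in Tris/NaCl/DTT/glycerol buffer at room temperature for 30 min. After washing, the pools were crosslinked with 0.1% formaldehyde, proximity-ligated with BsaI/T4 ligase for 1 h at 37 °C, PCR-amplified and sequenced on an Illumina NextSeq500.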

In a further experiment the target is T2, ELK1 (Homo sapiens, UniProt P19419 1-428).
T2 sequence: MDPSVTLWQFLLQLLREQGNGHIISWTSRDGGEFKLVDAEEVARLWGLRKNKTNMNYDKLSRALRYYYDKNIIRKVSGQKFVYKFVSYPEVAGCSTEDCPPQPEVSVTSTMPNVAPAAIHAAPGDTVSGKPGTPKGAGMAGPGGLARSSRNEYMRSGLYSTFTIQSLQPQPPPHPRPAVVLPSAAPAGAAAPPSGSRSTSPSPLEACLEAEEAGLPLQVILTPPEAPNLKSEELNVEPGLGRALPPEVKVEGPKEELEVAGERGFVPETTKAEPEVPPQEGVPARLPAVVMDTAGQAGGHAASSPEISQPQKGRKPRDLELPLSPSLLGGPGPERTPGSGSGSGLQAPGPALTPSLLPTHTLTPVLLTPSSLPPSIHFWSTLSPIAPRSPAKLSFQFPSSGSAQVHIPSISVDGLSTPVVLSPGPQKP
The note with it: protein: recombinant; tags: N-terminal GST; dsDNA, one strand shown. In outline:
as §1

For a further experiment, the target named is T3, GABPA (Homo sapiens, UniProt Q06546 1-454).
T3 sequence: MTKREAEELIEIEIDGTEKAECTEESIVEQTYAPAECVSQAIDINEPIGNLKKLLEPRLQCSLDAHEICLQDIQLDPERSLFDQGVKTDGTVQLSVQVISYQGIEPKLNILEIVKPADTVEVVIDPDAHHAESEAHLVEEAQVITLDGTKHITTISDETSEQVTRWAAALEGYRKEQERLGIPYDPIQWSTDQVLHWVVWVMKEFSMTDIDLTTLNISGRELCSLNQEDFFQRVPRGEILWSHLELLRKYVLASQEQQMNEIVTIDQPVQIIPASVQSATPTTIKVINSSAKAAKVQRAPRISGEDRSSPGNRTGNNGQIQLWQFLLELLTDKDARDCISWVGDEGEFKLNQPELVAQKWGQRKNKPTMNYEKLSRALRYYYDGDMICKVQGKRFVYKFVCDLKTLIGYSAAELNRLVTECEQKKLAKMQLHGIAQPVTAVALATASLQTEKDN
The note with it: protein: recombinant; tags: N-terminal GST; dsDNA, one strand shown. In outline: as §1

For a further experiment, the target named is T4, ERG (Homo sapiens, UniProt P11308 1-479).
T4 sequence: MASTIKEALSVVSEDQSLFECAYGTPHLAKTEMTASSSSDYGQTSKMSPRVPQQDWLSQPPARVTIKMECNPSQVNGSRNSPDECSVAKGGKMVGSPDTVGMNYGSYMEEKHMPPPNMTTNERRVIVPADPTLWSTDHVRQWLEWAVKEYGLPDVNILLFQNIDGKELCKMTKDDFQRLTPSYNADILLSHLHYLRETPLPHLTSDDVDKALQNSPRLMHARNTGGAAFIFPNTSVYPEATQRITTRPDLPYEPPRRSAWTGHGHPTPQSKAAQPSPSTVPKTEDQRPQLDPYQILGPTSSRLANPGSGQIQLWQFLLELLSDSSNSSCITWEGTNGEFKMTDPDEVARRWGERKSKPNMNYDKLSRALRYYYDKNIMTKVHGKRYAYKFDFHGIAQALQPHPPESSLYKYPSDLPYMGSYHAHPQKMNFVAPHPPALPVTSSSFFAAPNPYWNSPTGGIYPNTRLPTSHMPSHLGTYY
The note with it: protein: recombinant; tags: N-terminal GST; dsDNA, one strand shown. In a few lines:
as §1

The next experiment has as its target ELF1 (Homo sapiens, UniProt P32519 1-619). The note with it: protein: recombinant; tags: N-terminal GST; dsDNA, one strand shown. In a few lines:
as §1

The target of another experiment is T5, EHF (Homo sapiens, UniProt Q9NZC4 1-300).
T5 sequence: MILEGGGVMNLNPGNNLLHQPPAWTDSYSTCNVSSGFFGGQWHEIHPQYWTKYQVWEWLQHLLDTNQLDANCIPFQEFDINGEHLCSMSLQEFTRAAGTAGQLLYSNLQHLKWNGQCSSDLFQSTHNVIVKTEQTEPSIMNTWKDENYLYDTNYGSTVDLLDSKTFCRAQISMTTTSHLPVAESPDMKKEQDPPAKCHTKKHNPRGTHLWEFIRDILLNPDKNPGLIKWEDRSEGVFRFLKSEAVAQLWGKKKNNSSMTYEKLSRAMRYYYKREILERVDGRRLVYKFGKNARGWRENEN
The note with it: protein: recombinant; tags: N-terminal GST; dsDNA, one strand shown. In a few lines: as §1

For a further experiment, the target named is SPI1 (Homo sapiens, UniProt P17947 1-270). The note with it: protein: recombinant; tags: N-terminal GST; dsDNA, one strand shown. In outline: as §1
In another experiment the target is SPIB (Homo sapiens, UniProt Q01892 1-262). The settings on record: protein: recombinant; tags: N-terminal GST; dsDNA, one strand shown. In outline: as §1
A further experiment concerns the target T6, ELK3 (Homo sapiens, UniProt P41970 1-407).
T6 sequence: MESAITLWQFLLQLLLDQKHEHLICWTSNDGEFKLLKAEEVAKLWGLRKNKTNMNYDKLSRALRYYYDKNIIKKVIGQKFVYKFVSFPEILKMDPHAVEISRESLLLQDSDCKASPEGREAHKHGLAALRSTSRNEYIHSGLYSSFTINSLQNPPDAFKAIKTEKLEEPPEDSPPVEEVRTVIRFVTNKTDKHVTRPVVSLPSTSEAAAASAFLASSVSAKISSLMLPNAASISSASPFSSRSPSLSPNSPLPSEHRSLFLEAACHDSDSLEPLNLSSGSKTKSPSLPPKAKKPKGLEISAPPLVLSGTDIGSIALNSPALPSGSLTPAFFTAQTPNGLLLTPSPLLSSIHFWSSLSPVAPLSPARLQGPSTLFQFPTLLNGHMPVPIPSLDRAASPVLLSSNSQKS
The note with it: protein: recombinant; tags: N-terminal GST; dsDNA, one strand shown. In a few lines: as §1

The target of another experiment is T7, FEV (Homo sapiens, UniProt Q99581 1-238).
T7 sequence: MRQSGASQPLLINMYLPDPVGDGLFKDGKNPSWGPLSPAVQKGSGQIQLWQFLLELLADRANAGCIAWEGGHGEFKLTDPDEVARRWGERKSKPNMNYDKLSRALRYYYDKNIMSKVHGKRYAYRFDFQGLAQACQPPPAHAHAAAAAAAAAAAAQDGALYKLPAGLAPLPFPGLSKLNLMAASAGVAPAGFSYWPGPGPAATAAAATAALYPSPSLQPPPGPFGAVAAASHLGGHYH
The settings on record: protein: recombinant; tags: N-terminal GST; dsDNA, one strand shown. In outline: as §1

The next experiment concerns the target ETV5 (Homo sapiens, UniProt P41161 1-510). The settings on record: protein: recombinant; tags: N-terminal GST; dsDNA, one strand shown. In outline: as §1
The target in the next experiment is HSF1 (Homo sapiens, UniProt Q00613 1-529). The note with it: protein: recombinant; tags: N-terminal GST; chain copies: 3; dsDNA, one strand shown. In outline: as §1
Another experiment addresses T8, SPIC (Homo sapiens, UniProt Q8N5J4 1-248).
T8 sequence: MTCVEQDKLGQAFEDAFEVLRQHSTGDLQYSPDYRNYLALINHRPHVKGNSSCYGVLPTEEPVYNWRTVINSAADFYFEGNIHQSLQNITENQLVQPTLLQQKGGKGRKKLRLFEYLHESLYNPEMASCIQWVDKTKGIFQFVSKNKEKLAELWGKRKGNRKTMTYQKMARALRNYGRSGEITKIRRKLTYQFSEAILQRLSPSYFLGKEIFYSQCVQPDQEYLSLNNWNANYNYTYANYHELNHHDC
The settings on record: protein: recombinant; tags: N-terminal GST; dsDNA, one strand shown. In outline:
as §1

A further experiment has as its target ELF4 (Homo sapiens, UniProt Q99607 1-663). The note with it: protein: recombinant; tags: N-terminal GST; dsDNA, one strand shown. In outline: as §1
The next experiment has as its target T9, ELK4 (Homo sapiens, UniProt P28324-2 1-405).
T9 sequence: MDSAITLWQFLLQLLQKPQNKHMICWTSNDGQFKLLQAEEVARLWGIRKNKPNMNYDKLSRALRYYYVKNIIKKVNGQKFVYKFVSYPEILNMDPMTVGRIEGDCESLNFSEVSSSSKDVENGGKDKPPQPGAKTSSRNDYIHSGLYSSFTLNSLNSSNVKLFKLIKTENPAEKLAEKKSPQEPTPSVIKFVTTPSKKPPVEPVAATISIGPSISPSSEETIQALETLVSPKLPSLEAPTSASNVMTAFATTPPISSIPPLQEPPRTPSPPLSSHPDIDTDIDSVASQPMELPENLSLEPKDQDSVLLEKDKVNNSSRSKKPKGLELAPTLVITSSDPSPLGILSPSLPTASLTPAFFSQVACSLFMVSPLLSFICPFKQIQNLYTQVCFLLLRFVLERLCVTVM
The note with it: protein: recombinant; tags: N-terminal GST; dsDNA, one strand shown. In outline:
as §1

The target in the next experiment is T10, ETV2 (Homo sapiens, UniProt O00321 1-342).
T10 sequence: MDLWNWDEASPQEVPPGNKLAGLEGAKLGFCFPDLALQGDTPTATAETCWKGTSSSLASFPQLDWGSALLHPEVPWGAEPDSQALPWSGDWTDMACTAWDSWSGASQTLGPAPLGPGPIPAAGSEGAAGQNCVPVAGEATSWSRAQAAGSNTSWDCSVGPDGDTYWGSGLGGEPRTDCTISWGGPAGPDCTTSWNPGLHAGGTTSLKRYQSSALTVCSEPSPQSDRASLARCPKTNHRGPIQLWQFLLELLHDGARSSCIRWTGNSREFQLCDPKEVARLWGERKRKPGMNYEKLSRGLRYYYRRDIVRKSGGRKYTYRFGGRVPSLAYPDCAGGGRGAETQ
The settings on record: protein: recombinant; tags: N-terminal GST; dsDNA, one strand shown. In outline: as §1

The target in the next experiment is T11, ELF3 (Homo sapiens, UniProt P78545 1-371).
T11 sequence: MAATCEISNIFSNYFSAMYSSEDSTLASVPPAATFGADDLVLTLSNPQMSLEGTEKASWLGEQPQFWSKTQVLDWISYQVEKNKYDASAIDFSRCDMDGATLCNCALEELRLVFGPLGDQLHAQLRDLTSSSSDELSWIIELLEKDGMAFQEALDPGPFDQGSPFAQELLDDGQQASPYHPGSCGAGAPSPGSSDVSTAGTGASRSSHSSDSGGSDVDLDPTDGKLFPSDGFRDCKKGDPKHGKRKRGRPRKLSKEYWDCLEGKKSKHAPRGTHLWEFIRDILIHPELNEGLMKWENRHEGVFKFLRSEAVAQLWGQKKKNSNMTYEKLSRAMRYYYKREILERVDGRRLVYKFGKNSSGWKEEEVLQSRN
The note with it: protein: recombinant; tags: N-terminal GST; dsDNA, one strand shown. In a few lines: as §1

For another experiment, the target named is CRX (Homo sapiens, UniProt O43186 1-299). The note with it: protein: recombinant; tags: N-terminal GST; dsDNA, one strand shown. In outline:
as §1

In the next experiment the target is ETV1 (Homo sapiens, UniProt P50549 1-477). The settings on record: protein: recombinant; tags: N-terminal GST; dsDNA, one strand shown. In a few lines:
as §1

Chain of SPIB (Q01892 whole entry): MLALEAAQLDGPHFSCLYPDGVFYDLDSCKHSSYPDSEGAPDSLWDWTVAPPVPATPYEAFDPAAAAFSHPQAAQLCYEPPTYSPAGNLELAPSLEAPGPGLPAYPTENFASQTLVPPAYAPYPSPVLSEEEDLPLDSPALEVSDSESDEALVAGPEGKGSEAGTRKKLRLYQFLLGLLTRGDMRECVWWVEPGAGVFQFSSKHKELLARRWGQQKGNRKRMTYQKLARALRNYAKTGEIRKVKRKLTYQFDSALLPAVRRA
Chain of ETV1 (P50549 whole entry): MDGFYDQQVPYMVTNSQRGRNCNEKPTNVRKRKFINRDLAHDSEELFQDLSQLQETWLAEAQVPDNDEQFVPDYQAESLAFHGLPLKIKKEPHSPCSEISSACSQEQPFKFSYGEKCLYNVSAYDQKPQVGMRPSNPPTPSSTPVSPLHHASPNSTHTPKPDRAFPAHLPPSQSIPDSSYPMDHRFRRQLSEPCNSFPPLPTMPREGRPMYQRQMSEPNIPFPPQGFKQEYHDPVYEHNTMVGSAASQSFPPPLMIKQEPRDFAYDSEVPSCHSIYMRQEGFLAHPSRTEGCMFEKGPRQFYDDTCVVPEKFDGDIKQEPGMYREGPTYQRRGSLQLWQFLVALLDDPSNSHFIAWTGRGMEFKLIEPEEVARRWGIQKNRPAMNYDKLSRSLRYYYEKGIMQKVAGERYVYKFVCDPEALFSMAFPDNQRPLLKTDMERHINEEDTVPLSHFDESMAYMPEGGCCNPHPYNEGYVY
Chain of ETV5 (P41161 whole entry): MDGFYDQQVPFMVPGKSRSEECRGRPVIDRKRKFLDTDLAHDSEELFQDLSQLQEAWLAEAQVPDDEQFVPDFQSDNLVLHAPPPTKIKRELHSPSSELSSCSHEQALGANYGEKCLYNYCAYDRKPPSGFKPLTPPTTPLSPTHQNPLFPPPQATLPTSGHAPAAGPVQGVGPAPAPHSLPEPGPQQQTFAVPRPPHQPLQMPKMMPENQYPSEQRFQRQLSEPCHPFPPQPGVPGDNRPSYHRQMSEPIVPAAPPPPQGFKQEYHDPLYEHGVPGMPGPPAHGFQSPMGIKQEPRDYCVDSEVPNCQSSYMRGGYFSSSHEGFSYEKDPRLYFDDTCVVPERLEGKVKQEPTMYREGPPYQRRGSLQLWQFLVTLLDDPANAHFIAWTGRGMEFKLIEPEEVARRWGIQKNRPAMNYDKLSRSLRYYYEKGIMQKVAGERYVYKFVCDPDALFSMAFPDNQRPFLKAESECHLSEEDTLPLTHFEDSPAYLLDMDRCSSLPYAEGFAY
Chain of CRX (O43186 whole entry): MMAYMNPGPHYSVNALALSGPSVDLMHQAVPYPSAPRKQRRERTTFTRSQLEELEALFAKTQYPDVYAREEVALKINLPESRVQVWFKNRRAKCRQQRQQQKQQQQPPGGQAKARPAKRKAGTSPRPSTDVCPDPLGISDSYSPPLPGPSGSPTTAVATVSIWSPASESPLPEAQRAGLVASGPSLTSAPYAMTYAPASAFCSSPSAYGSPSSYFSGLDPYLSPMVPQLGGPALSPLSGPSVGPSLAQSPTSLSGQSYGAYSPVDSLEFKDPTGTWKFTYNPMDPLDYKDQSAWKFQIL
Chain of ELF4 (Q99607 whole entry): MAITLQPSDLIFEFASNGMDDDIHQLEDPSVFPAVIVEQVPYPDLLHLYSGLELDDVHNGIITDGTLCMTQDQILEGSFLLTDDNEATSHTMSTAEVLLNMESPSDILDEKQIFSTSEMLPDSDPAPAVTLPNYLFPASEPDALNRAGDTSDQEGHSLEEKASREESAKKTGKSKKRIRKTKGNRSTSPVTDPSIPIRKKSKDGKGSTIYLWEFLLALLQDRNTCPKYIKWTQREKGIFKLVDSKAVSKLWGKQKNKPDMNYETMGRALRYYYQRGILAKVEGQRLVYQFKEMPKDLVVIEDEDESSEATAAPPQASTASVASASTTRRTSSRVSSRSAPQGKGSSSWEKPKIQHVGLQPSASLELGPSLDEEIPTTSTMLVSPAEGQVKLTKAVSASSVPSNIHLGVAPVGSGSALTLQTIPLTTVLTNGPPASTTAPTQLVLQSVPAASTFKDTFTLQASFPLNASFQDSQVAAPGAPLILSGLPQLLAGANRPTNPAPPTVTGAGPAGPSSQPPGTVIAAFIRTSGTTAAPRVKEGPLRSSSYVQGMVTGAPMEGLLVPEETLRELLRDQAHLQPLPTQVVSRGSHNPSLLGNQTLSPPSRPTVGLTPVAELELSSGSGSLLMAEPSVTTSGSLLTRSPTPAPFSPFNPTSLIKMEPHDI
Chain of HSF1 (Q00613 whole entry): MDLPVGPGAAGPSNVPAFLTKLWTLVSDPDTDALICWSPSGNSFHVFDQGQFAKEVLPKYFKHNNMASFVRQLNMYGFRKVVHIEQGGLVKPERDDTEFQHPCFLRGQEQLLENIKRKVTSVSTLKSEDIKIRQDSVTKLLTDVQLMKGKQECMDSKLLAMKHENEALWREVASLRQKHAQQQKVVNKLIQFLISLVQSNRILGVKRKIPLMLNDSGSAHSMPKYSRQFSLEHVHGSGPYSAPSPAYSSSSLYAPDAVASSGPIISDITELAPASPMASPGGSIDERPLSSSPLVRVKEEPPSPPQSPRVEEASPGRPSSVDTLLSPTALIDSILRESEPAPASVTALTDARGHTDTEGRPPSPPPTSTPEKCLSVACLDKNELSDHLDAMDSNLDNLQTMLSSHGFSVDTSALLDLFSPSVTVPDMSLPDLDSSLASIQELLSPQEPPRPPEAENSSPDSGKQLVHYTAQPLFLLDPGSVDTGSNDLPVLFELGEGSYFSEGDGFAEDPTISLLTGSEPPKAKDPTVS
Chain of ELF1 (P32519 whole entry): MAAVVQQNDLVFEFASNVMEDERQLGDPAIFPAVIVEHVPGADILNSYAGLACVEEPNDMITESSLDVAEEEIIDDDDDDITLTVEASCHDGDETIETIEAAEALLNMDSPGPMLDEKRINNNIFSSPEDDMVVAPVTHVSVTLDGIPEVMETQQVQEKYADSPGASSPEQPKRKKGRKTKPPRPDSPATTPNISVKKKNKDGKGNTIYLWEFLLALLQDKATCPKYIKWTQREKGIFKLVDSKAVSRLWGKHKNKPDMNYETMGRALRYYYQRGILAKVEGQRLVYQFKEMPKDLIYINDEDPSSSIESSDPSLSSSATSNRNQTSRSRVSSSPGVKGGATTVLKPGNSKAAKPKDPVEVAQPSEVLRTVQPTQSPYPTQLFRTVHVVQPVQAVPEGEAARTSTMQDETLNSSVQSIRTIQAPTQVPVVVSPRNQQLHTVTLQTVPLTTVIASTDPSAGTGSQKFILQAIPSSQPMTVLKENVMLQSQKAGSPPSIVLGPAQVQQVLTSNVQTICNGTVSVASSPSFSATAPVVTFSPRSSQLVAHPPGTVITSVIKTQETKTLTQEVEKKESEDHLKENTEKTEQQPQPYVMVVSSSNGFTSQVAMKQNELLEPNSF

For TGGGCT, the binding signal with FLI1 is 1.38 fold enrichment (6-mer frequency, TF over GST control); with ELK1, 1.33 fold enrichment (6-mer frequency, TF over GST control); with GABPA it was 1.48 fold enrichment (6-mer frequency, TF over GST control); with ERG, 1.34 fold enrichment (6-mer frequency, TF over GST control); with ELF1, 1.48 fold enrichment (6-mer frequency, TF over GST control); with EHF, 1.44 fold enrichment (6-mer frequency, TF over GST control). Moreover, the binding signal with SPI1 is 1.43 fold enrichment (6-mer frequency, TF over GST control); with SPIB, 1.38 fold enrichment (6-mer frequency, TF over GST control); with ELK3, 1.49 fold enrichment (6-mer frequency, TF over GST control); with FEV, 1.35 fold enrichment (6-mer frequency, TF over GST control); with ETV5, 1.4 fold enrichment (6-mer frequency, TF over GST control); with HSF1 it was 1.19 fold enrichment (6-mer frequency, TF over GST control). Besides, the binding signal in the experiment with SPIC is 1.28 fold enrichment (6-mer frequency, TF over GST control); in the experiment with ELF4, 1.36 fold enrichment (6-mer frequency, TF over GST control); in the experiment with ELK4, 1.29 fold enrichment (6-mer frequency, TF over GST control); with ETV2 it was 1.26 fold enrichment (6-mer frequency, TF over GST control); with ELF3, 1.4 fold enrichment (6-mer frequency, TF over GST control); in the experiment with CRX, 1.3 fold enrichment (6-mer frequency, TF over GST control). Also, the binding signal with ETV1 was 1.42 fold enrichment (6-mer frequency, TF over GST control).

These data come from PMC7862700, “An all-to-all approach to the identification of sequence-specific readers for epigenetic DNA modifications on cytosine”.
